ALDH1A1 block: blocks purified human ALDH1A1 activity; P00352; Purified ALDH1A1, NADH fluorescence, propionaldehyde substrate; Potency, µM (top dose mostly 75.3 µM), for inactives: top-dose activity, negative = inhibition, most hits filed as inhibitors; hit rate 7.3% among 220,000; AID 1030; active means well fitted inhibition curve with a large enough effect, not every such curve was filed as active; inconclusive means small, poorly fitted or top-dose-only effect, or another doubt; inactive means no such curve, though single readings can be large or run the other way;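 further: plate controls were no enzyme wells and a reference inhibitor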
Tau fluor counter: counter-screen for tau fibril formation inhibitors | tau K18 P301L Alexa594 fluorescence, heparin fibrillization | Potency, µM (series often up to 57.7 µM), for inactives: at the top dose activity change, negative = decrease | hit rate 0.93% among 280,000 | AID 1463; further: nearly all actives have a fitted effect of over 55% in size
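Human K18 P301L tau (15 uM unlabeled plus 0.24 uM Alexa 594-labeled, final) in 100 mM sodium acetate pH 7 was mixed with compound and 20 uM heparin and incubated 6 hr at 37 C.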
NPSR antag: blocks cAMP signaling of the human neuropeptide S receptor; CHO-NPSR cells, cAMP TR-FRET, antagonist mode; Q6W5P4; Potency, µM (top dose mostly 38.3 µM), for inactives: at the highest dose activity change, negative = inhibition, usual class: inhibitors; hit rate 1% among 220,000; AID 1461; further: nearly all actives have a fitted effect of over 50% in size
Tau FP inhib: blocks human tau fibril formation measured by polarization | P10636 | K18 P301L tau heparin fibrillization, Alexa594 FP, 6 h | Potency, µM (highest dose often 57.7 µM), for inactives: at the top dose activity, negative = inhibition, actives largely listed as inhibitors | hit rate 0.39% among 280,000; further: nearly all actives have a fitted effect of over 55% in size
Target sequence (P10636 561-689 P618L limits assumed): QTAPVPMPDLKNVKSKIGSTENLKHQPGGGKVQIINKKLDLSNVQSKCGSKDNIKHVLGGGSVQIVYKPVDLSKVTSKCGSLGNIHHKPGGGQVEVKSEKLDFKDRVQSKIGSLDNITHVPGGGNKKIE
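Human K18 P301L fragment (15 uM unlabeled plus 0.24 uM Alexa 594-labeled) in 100 mM sodium acetate pH 7 with compound, aggregation induced by 20 uM heparin for 6 hr at 37 C. ThT (30 uM) added for 1 hr, then Alexa 594 FP read.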
HPGD inh: inhibitors of human 15-hydroxyprostaglandin dehydrogenase (HPGD); AID 894; purified HPGD, NADH fluorescence kinetic, PGE2 substrate; Potency, µM, for inactives: at the highest dose activity change, negative = inhibition, most hits filed as inhibitors; hit rate 4.3% among 150,000; active means well fitted inhibition curve with a large enough effect, not every such curve was filed as active; inconclusive means small, poorly fitted or top-dose-only effect, or another doubt; inactive means no such curve, though single readings can be large or run the other way
Target sequence (P15428 whole entry, looked up): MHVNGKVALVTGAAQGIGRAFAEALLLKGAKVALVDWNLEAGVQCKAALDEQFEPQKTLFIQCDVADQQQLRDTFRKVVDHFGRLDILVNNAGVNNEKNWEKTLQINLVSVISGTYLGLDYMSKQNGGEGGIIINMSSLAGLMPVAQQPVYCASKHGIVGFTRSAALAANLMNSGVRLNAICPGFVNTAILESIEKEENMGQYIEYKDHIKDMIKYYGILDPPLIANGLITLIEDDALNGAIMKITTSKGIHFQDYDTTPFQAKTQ
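NADH formation kinetics: reaction with 30 uM PGE2 and 1 mM NAD+ (final), 20 nM enzyme, Tris-HCl pH 8 with Tween 20, after 15 min compound preincubation at room temperature. Fluorescence change, last versus first of five reads.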
Tau fibril ThT: tau fibrillization inhibition (ThT binding). AID 1460. P10636. hit rate 2.1% among 270,000. Potency, µM (doses to about 57.4 µM), for the others: top-dose activity, negative = inhibition, hits mostly inhibitors. recombinant tau K18 P301L, heparin-induced fibrillization, ThT fluorescence; further: nearly all actives have a fitted effect of over 55% in size
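Using a mix of unlabeled (15 uM) and Alexa 594-labeled (0.24 uM) tau K18 P301L, heparin-triggered fibrillization over 6 hr at 37 C was scored by ThT fluorescence.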
An asterisk follows results filed as active; ? = inconclusive; nt = no result shown; [ ] = dose if it differs, or a comment. Shown are actives, neighbours in structure and some others; about 9.5% of the full set was active somewhere. Unless noted, the call rests on the fitted dose curve; in most records, active means well fitted curve in the direction sought with a large enough effect; inconclusive means small, poorly fitted or top-dose-only effect, or another doubt; inactive means no such curve, though single readings can be large; an effect the other way counts as inactive or inconclusive. Unless noted, on the % scale 0 is the no-effect control and ±100 the full control effect; potency means the concentration at half of the fitted maximal effect.

SMILES | ALDH1A1 block | Tau fluor counter | NPSR antag | Tau FP inhib | HPGD inh | Tau fibril ThT
COc1ccc(Cl)cc1NS(=O)(=O)c1c(C)nc2scc(C)n2c1=O | nt | -28% | nt | -7% | nt | -3%
COc1ccc(N2CCN(C(=O)c3ccc(Br)cc3)CC2)c([N+](=O)[O-])c1 | 13µM* | ? | -38% | 3% | nt | ?
O=C(O)CNc1nc(-c2ccccc2)c2cc([N+](=O)[O-])ccc2n1 | 18µM* | -2% | 1% | -1% | -21% | -18%
CCCCCCCCCCCCCCCCCC(=O)OCC(C)O (centres undefined) | 14% | ? | nt | ? | -9% | 14µM*
Cc1ccc(NC(=S)NCC2CCCO2)cc1C (centres undefined) | ? | 4% | 7%[46.1 µM] | 2% | -21% | 9%
CC(C)OC(=O)c1nn2c(C(F)(F)F)cc(-c3ccc(Br)o3)nc2c1Br | 18µM* | -8% | -10%[46.1 µM] | -1% | nt | -12%
COC(=O)c1ccc(NC(=O)C2CC(=O)OC2c2ccccc2)cc1 (centres undefined) | nt | -9% | 2% | -7% | nt | -5%
CC(C)OC(=O)c1nn2c(C(F)(F)F)cc(-c3ccco3)nc2c1Cl | ? | 0% | 7%[46.1 µM] | 5% | -18% | -4%
O=C(O)CSc1cc(C(=O)c2ccccc2O)cn2c(=O)c3c(-c4ccccc4)csc3nc12 | 3.5µM* | -12% | -31% | -4% | nt | 25µM*
Cc1nnc(SC/C=C/c2ccccc2)n(N)c1=O | 1% | 2% | 10% | 10% | nt | -1%
Cc1nc(NC(=O)C(Cl)Cl)sc1C(=O)N(C)C | -6% | -7% | 2% | -7% | -16% | -9%
O=C(COc1ccc(-c2ccccc2)cc1)N1CCCC1 | 13µM* | -13% | 14% | -5%[2.34 µM] | nt | -14%
O=C(c1ccccc1Cl)N1CCc2ccccc2C1 | ? | 1% | -8%[46.1 µM] | 10% | 4.5µM* | -4%
N#Cc1ccc(CN2CC[C@@]3(CCCN(C(=O)c4cccc(F)c4)C3)C2)cc1 | -9% | nt | nt | nt | 28µM* | nt
c1ccc2c(-c3csc(-c4ccncc4)n3)c[nH]c2c1 | -12% | 13µM*[quencher] | -4% | -6% | nt | 3.2µM*
Cc1ccc(-c2nc3ccccc3[nH]2)cc1NC(=O)COc1ccc(Cl)cc1Cl | nt | -7% | nt | 5% | nt | -1%
COc1cccc(-n2nnnc2SCC(=O)Nc2ccc(C(C)=O)cc2)c1 | -11% | -4% | -5% | 8% | -12% | 2%
CCCCOC(=O)C1=C(C)Nc2nnnn2C1c1ccccc1Cl (centres undefined) | 0.45µM* | -24% | -16%[46.1 µM] | 1% | -8% | -9%
COC1=CC(=O)C(C(=O)c2ccccc2)=CC1=O | ? | 6.3µM*[quencher] | nt | 10µM* | 4.5µM* | 3.2µM*
O=c1c2c(nc3cc(-c4ccccc4Cl)[nH]n13)CCS2 | ? | -18% | -11% | ? | nt | ?
CC(C)c1ccc(NC(=O)C2CCCN2S(=O)(=O)c2ccc3nc(-c4ccccc4)[nH]c3c2)cc1 (centres undefined) | nt | 11µM*[quencher] | nt | 14µM* | nt | 9%
N=C1S/C(=C\c2ccc(-c3ccccc3C(=O)O)o2)C(=O)N1c1ccc2c(c1)OCO2 | 11µM* | -26% | -9% | -10% | nt | 3.5µM*
COc1cc(NC(=O)c2sc3nc4n(c(=O)c3c2C)CCCCC4)cc(OC)c1OC | nt | -4% | nt | -6% | nt | 11%
CCCCCCCC/C=C\CCCCCCCC(=O)N[C@@H](CO)Cc1ccc(O)cc1 | -4% | ? | nt | ? | -8% | -20%
N#CCSc1nc2cc(C(=O)N3CCCC3)ccc2c(=O)n1Cc1ccccc1 | 2.8µM* | -7% | -8%[46.1 µM] | -1% | -13% | -8%
SMILES | ALDH1A1 block | Tau fluor counter | NPSR antag | Tau FP inhib | HPGD inh | Tau fibril ThT
O=S(=O)(c1ccc(Oc2ccc(Cl)cc2)c(S(=O)(=O)N2CCCCC2)c1)N1CCCCC1 | ? | -2% | -20%[46.1 µM] | 0% | -8% | -1%
CCOC(=O)C1=C(C)NC(=S)NC1c1ccc(-c2ccc(Cl)cc2)o1 (centres undefined) | 4.5µM* | -17% | -37% | 2% | -10% | -9%
N#Cc1ccc(CN2CCCC3(CCN(C(=O)c4csnn4)CC3)C2)cc1 | -1% | nt | nt | nt | -10% | nt
COc1ccc(CC(=O)Nc2ccc3nc(N4CCCCC4)cc(C)c3c2)cc1 | nt | 13µM*[quencher] | nt | 3% | nt | ?
CC1=C(C(N)=O)C(c2ccc(C)o2)C(C(N)=O)=C(C)N1 | 40µM* | -10% | 3%[46.1 µM] | -4% | -10% | ?
O=C(Nc1ccc(N2CCCC2)c(Cl)c1)c1cccs1 | ? | 16µM*[quencher] | -31% | 11% | nt | ?
CC1CCCCC1NC(=O)COC(=O)CNC(=O)c1cccc(F)c1 (centres undefined) | ? | -3% | 7% | -2% | nt | 2%
COc1cccc2c1cc1c(=O)n(CC(=O)NCc3ccc(N(C)C)cc3)nc(C)n12 | nt | 4% | nt | 3% | nt | 8%
N#C/C(=C\c1c[nH]c2ccccc12)C(N)=O | nt | -10% | -13% | 8% | nt | -11%
COc1ccc2nc(NC(=O)c3cc(=O)c4cc(C)cc(C)c4o3)sc2c1 | nt | -16% | nt | -8% | nt | ?
COc1ccc(OC)c(NC(=O)CN(C)S(=O)(=O)c2ccc3[nH]c4c(c3c2)CCCC4)c1 | nt | ? | nt | 7% | nt | -1%
O=C1NC(=Nc2ccc(O)cc2)S/C1=C/c1ccco1 | ? | ? | -25% | -10% | nt | ?
COc1cc(C=O)ccc1OCCOc1ccccc1[N+](=O)[O-] | ? | -11% | 9% | 2% | ? | ?
Cc1ccc(C(C(=O)NCC2CCCO2)N(Cc2ccccc2)C(=O)c2ccc(-c3ccccc3)[nH]2)o1 (centres undefined) | 22µM* | -15% | -45% | 0% | ? | -17%
CC(=O)Nc1ccc(NC(=O)C(C)OC(=O)CNC(=O)c2sc3ccccc3c2Cl)cc1 (centres undefined) | 3% | -7% | 0% | -5% | -13% | -3%
COc1ccccc1CCNC(=O)C(=O)NCC(c1ccc2c(c1)OCO2)N1CCOCC1 (centres undefined) | nt | -5% | nt | 2% | nt | 4%
Cc1cccc(N2CCN(S(=O)(=O)c3ccc4c(c3)CCN4C(=O)CCC(=O)O)CC2C)c1 (centres undefined) | 5% | -9% | -2%[46.1 µM] | 2% | -2% | -15%
O=[N+]([O-])c1ccc(O)c(NC(=S)Nc2ccccc2)c1 | 22µM* | ? | -15%[46.1 µM] | 1% | ? | ?
CCN1CCc2c(sc(-n3cccc3)c2C(C)NC(=O)Nc2ccc(Br)cc2)C1 (centres undefined) | nt | ? | nt | 25µM* | nt | -4%
Cc1nnc(SCC(=O)Nc2cc(S(=O)(=O)N3CCCC3)ccc2Cl)s1 | nt | -20% | -5% | -1% | nt | -12%
O=C(c1ccc(-c2ccccc2)cc1)N1CCCC1 | -15% | -4% | -10%[46.1 µM] | -2% | 1.6µM* | -10%

Compound activity as filed in PubChem BioAssay.
